KB-3-1 tox = qHTS assay for MDR1-selective chemotherapeutics: Primary screen using the parental adenocarcinoma cell KB-3-1. 400,000 tested, 1.4% active. KB-3-1 viability, CellTiter-Glo ATP luminescence, 72 h. Potency, µM (top dose mostly 46.1 µM), actives largely listed as cytotoxic; further: on the % scale 0 is the no-effect control and ±100 the full control effect; nearly all actives have a fitted effect of over 60% in size
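Multi-concentration cytotoxicity screen in KB-3-1 cells grown in DMEM lacking phenol red with 10% FBS. After 72 h at 37 °C with compound, ATP-dependent luminescence was recorded.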
KB-V1 MDR tox = qHTS assay for MDR1-selective chemotherapeutics: Primary screen using the drug-selected MDR subline cells KB-V1; Potency, µM (doses to about 46.1 µM), usual class: cytotoxic; KB-V1 MDR cells viability, CellTiter-Glo, 72 h; 400,000 tested, 3.4% active; further: on the % scale 0 is the no-effect control and ±100 the full control effect; nearly all actives have a fitted effect of over 60% in size
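Following 72 h at 37 degrees C with compound, KB-V1 cell viability was read by CellTiter-Glo luminescence, medium being phenol-red-free DMEM plus 10% FBS; concentration-response parameters came from normalized, curve-fitted qHTS data.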
HT1080-NT tox = qHTS for induction of synthetic lethality in tumor cells producing 2HG: qHTS for the HT-1080-NT fibrosarcoma cell line; Potency, µM (titrated, usually from 46.1 µM), inactives show at the highest dose activity, negative = less viability, most hits filed as cytotoxic; HT-1080-NT fibrosarcoma viability, CellTiter-Glo ATP luminescence, 48 h; AID 686970, 2013; 360,000 tested, 1.6% active;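 further: NT is the 2HG producing partner of a matched IDH1 knockdown line; 0% = DMSO-treated cells and -100% = media-only wells without cells; nearly all actives have a fitted effect of over 55% in size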
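A 48-hour cytotoxicity screen used HT-1080-NT cells plated 2 hours before compound delivery. ATP-based CellTiter-Glo luminescence measured viability, normalized to DMSO and no-cell controls.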
TGFb inhibitor = qHTS for Inhibitors of TGF-b. Potency, µM (titrated, usually from 46.1 µM), without a hit: at the top dose activity, negative = inhibition, most hits filed as inhibitors. AID 588855, 2011. HepG2 CAGA-GFP TGF-b/SMAD3 reporter, GFP fluorescence, 18 h; TGF-beta stimulated, 500 pg/mL final. 410,000 tested, 1.2% active; further: on the % scale 0 is the no-effect control and ±100 the full control effect; nearly all actives have a fitted effect of over 65% in size
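Per well, imaged GFP fluorescence of HEPG2 CAGA-GFP cells gives the signal; cells get compound, then TGF-beta (500 pg/mL final), 18 h at 37 degrees C; %Activity versus -TGF-beta and +DMSO controls.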
HepG2 viability = qHTS for Inhibitors of TGF-b: Cytotox Counterscreen; HepG2 CAGA-GFP viability, ATP luminescence, 18 h; Potency, µM (titrated, usually from 46.1 µM), without a hit: at the top dose activity change, negative = cytotoxicity, hits mostly cytotoxic; 410,000 tested, 0.76% active
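CellTiter-Glo luminescence gave cytotoxicity after 18 hours at 37 degrees C. The cells were HepG2 CAGA-GFP in 1% FBS DMEM, stimulated with 500 pg/mL TGF-beta after compound addition. %Activity was normalised to no-cell wells (complete cell-killing) and DMSO (no toxicity), and curves were fitted and classified.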
HT1080 IDH1KD tx = qHTS for induction of synthetic lethality in tumor cells producing 2HG: qHTS for the HT-1080-IDH1KD cell line; HT-1080 IDH1 knockdown viability, ATP luminescence, 48 h; Potency, µM (top dose mostly 46.1 µM), for inactives: top-dose activity, negative = toxicity, usual class: cytotoxic; 360,000 tested, 2% active;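 further: 0% = DMSO wells and -100% = cell-free medium wells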
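HT-1080-IDH1KD cells (IDH1 knocked down), 750/well in RPMI with 5% FBS, treated with compound 48 h at 37 degrees C. Viability by CellTiter-Glo luminescence, normalised to DMSO and no-cell wells; concentration-response curves classed.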
Numbers without * were called inactive; i = inactive; ? = inconclusive; · = no result given. Compounds with a hit are over-represented: about 6.6% of the library has one in this group of screens. The call rests on the fitted dose curve; in most records, active means well fitted curve in the direction sought with a large enough effect; inconclusive means small, poorly fitted or top-dose-only effect, or another doubt; inactive means no such curve, though single readings can be large; an effect the other way counts as inactive or inconclusive. Potency means the concentration at half of the fitted maximal effect.

SMILES	KB-3-1 tox	KB-V1 MDR tox	HT1080-NT tox	TGFb inhibitor	HepG2 viability	HT1080 IDH1KD tx
CCOc1ccccc1-n1nnc(-c2nc(-c3ccccc3C)no2)c1C	·	·	·	-1%	-7%	·
CCOc1ccccc1CN1CCN(Cc2cc3ccccc3[nH]2)CC1CCO (configuration not stated)	i	i	23µM*	-28%	-33%	?
COc1ccc(-c2nc3ccccc3n2Cc2ccccc2)cc1	i	i	-13%	?	-25%	-24%
Cc1ccc2[nH]c(=O)c(C(c3nnnn3Cc3ccccc3)N3CCc4ccccc43)cc2c1 (configuration not stated)	i	?	-22%	-26%	-27%	-20%
CNc1nc(-c2ccccc2)c2sccc2n1	i	i	-4%	8%	-2%	-15%
COc1cccc(CNS(=O)(=O)c2cc3[nH]c(=O)c(=O)[nH]c3cc2C)c1	i	i	·	4%	7%	·
CN(C)S(=O)(=O)N1CCCC(C(=O)c2ccc(C(F)(F)F)cc2)C1 (configuration not stated)	i	23µM*	-7%	0%	-13%	-6%
Clc1ccc(CN2C3=NCCN3c3ccccc32)cc1Cl	i	21µM*	?	0%	-58%	?
CCCN1CNc2c(c(=O)[nH]c(=S)n2CCc2ccc(OC)cc2OC)C1	·	·	0%	·	·	8%
COc1ccccc1-c1nnc(Nc2nc3c(OC)cccc3s2)o1	0.41µM*	?	0.92µM*	?	-24%	0.46µM*
CCc1cccc(C)c1NC(=O)Cn1ccn(-c2cccc(OC)c2)c(=O)c1=O	·	·	·	-5%	2%	·
CCOC(=O)Cn1c(=N)n(Cc2ccccc2)c2ccccc21	i	i	1%	17%	-3%	-2%
COc1ccc(NC(=O)Cn2nnc(-c3ccc(CN4CCOCC4)cc3)n2)c(OC)c1	i	21µM*	-4%	0%	7%	0%
CC(CC(=O)Nc1ccc(Cl)c(S(=O)(=O)N2CCOCC2)c1)c1ccccc1 (configuration not stated)	4.6µM*	2.1µM*	18µM*	?	0%	-13%
Cc1ccc2nc(NC(=O)c3ccccc3F)sc2c1	i	?	-7%	-2%	-2%	-2%
CCOc1ccc(-c2nnn(CC(=O)Nc3cccc(OC)c3)n2)cc1OCC	i	?	?	-12%	-22%	-23%
Cc1ccc(S(=O)(=O)N(CC(=O)Nc2cccnc2)c2cc(Cl)ccc2C)cc1	i	i	·	?	-42%	·
O=C(c1ccc(CS(=O)Cc2ccccc2Cl)o1)N1CCN(c2ccccn2)CC1 (configuration not stated)	i	18µM*	-12%	?	-20%	-1%
COC(=O)C1NN=C(C(=O)c2ccccc2)C1c1ccccc1 (configuration not stated)	i	15µM*	0%	-3%	2%	-7%
CCCCC(C(=O)NCCC(C)C)N(CCCN1CCOCC1)C(=O)c1snc(C(N)=O)c1N (configuration not stated)	i	9.2µM*	18%	3%	-24%	13%
COc1cc([N+](=O)[O-])ccc1NC(=O)N1CCC2(CC1)Nc1ccccc1-n1cccc12	i	i	·	4%	-11%	·
N#CC(C#N)=C(Nc1ccc(F)cc1)SCc1cccc(Br)c1	10µM*	9.2µM*	9.2µM*	1.6µM*	-75%	18µM*
CC(=O)Nc1cc(-c2cccc(C(=O)NCCN(C)C)c2)cn2c(-c3cccc(C(F)(F)F)c3)cnc12	?	?	18µM*	?	13µM*	21µM*
COc1ccccc1-c1sc2ccccc2c1-c1ccc(O)cc1	i	i	-4%	11µM*	-37%	-12%

Compound activity: PubChem BioAssay, National Center for Advancing Translational Sciences (NCATS)
